Test results: PubChem BioAssay AID2314 (National Center for Advancing Translational Sciences (NCATS), 2010)
Screen size: about 300,000 compounds; about 37,000 (12%) were called active. For the sample, actives were picked, then their nearest neighbours and some compounds at random. Values without a mark were called inactive. No stated cut-off is given here; in the data, active means max response mostly above about 13% (no sharp cut-off); inactive means mostly below about 14%.

Assay: Cycloheximide Counterscreen for Small Molecule Inhibitors of Shiga Toxin; further: read at 38.3 µM for the half of the compounds with a filed dose; 0% is about no effect
Conditions: cell reporter, cycloheximide protein synthesis inhibition counterscreen; stronger effect = higher value

| SMILES | max response |
| --- | --- |
| CCOc1ccccc1OCCCNCc1ccccc1 | -2.14% |
| CCc1cc(=O)oc2c(C)c(OCC(=O)NCCN3CCOCC3)ccc12 | 1.6% |
| CCNC(=S)N1CCN(C(=O)c2ccco2)CC1 | -0.408% |
| CCOc1ccc(N2C(=O)CC(N(CCc3ccc(OC)c(OC)c3)C(=S)Nc3ccccc3)C2=O)cc1 (stereo unspecified) | 8.04% |
| CCOC(=O)C1=C(C)NC(=O)N(C(C)=O)C1c1ccc(Cl)cc1 (stereo unspecified) | -4.1% |
| C=CCNC(=O)COc1coc(CN2CCN(Cc3ccccc3)CC2)cc1=O | -1.91% |
| O=C(Nc1cccc(-c2nnc(-c3ccccc3)o2)c1)C1CCCO1 (stereo unspecified) | 37.3% (active) |
| COc1ccc(OC)c(-c2c(=O)n(OCc3ccccc3Br)c3ccccc3[n+]2[O-])c1 | -4.9% |
| CCOC(=O)c1ccccc1NS(=O)(=O)c1c(C)nc2sccn2c1=O | -3.59% |
| CC(=O)Nc1cccc(/C(C)=N/NC(=O)c2c(-c3ccccc3Cl)noc2C)c1 | 0.404% |
| CC(=O)Nc1ccc(NC(=O)C2CCCN2S(=O)(=O)c2cccc(C(F)(F)F)c2)cc1 (stereo unspecified) | 0.889% |
| Cc1cnc(C(=O)OCc2c(C)cc(C(C)(C)C)cc2C)cn1 | -3.25% |
| CCn1nc(C)c(/C=N/NC(=O)Cc2ccc(Cl)cc2)c1C | 27.9% (active) |
| Cc1scc(C(=O)NNC(=S)NCC(C)C)c1C | -0.894% |
| Cc1cc(N/N=C\c2ccc(Br)cc2)nc(-n2nc(C)cc2C)n1 | -2.43% |
| CSc1ccc(/C=N/NC(=O)c2cccc(Cl)c2)cc1 | 96.6% (active) |
| O=C(Nc1cccc(C(F)(F)F)c1)c1ccc(N2CCNCC2)c([N+](=O)[O-])c1 | 0.923% |
| COc1ccc(OC)c(CNC(=O)c2cc(=O)[nH]c3ccc(S(=O)(=O)N4CCCC4)cc23)c1 | 11.5% |
| CCOC(=O)N1CCN(C(=S)Nc2ccc(C)cc2C)CC1 | -5.54% |
| COC(=O)c1cc(C)sc1NC(=O)CC1Nc2ccccc2NC1=O (stereo unspecified) | 22.8% (active) |
| Cc1cccc2sc(N(CCCN(C)C)C(=O)CCS(=O)(=O)c3ccccc3)nc12 | 8.46% |
| COc1cccc(-c2cc(C(=O)N/N=C/c3ccc(OC)c(COC(C)=O)c3)c3ccccc3n2)c1 | 2.97% |
| O=C(Nc1ccccc1N1CCN(C(=O)c2ccccc2)CC1)c1ccc2c(c1)OCO2 | -1.45% |
| CS(=O)(=O)N(CC(=O)Nc1ccc(F)cc1F)c1cccc([N+](=O)[O-])c1 | 1.91% |

| SMILES | max response |
| --- | --- |
| CCOc1ccc(N(C)Cc2cc(=O)oc3ccc(OC)cc23)cc1 | -1.56% |
| CC(=N\NC(=O)c1cc(Br)ccc1O)/C(=N/O)C(=O)Nc1ccccc1 | 23.2% (active) |
| Cc1cn(C2OC[C@@H](O)[C@@H]2CO)c(=O)[nH]c1=O (stereo partly specified) | -1.7% |
| COC(=O)CC(=O)N1CCN(c2ccc(Cl)c(Cl)c2)CC1 | 0.736% |
| O=C(NN=C1CCC(=NNC(=O)c2cccnc2)CC1)c1cccnc1 | 22.4% (active) |
| COc1ccc2oc(=O)cc(-c3cc4ccccc4o3)c2c1 | 4.74% |
| COc1cccc(C(=O)OCc2cc(=O)oc3c(C)c(C)ccc23)c1OC | -3.37% |
| Cc1ccc(NC(=O)c2sc3nc(N)c(C#N)cc3c2N)cc1 | 41% (active) |
| CCc1ccc(CN(C)C(=O)C2CCC(=O)N(Cc3cccc(OC)c3)C2)nc1 (stereo unspecified) | 4.36% |
| COc1cc(Nc2nc3ccc(Cl)cc3n3cnnc23)cc(OC)c1OC | -8.65% |
| CNc1ccc(NC(C)=O)cc1[N+](=O)[O-] | -1.59% |
| Fc1cccc(Cl)c1COc1ccc(-c2nnco2)cc1 | 24.9% |
| CCOC(=O)c1ccc(-n2c(CCC(=O)O)ccc2-c2ccccc2)cc1 | -3.35% |
| O=[N+]([O-])c1cccc(/C([O-])=C(/C(=S)Nc2ccccc2F)[n+]2ccccc2)c1 | 44.3% (active) |
| C(=N\Nc1ccc2ccccc2n1)/c1ccc2c(c1)OCO2 | -3.9% |
| Cc1nnc(SCc2ccc(C(=O)c3ccc(Cl)cc3)o2)n1-c1ccccc1 | 6.81% |
| Cc1cccc(NC(=O)Nc2ccc3c(c2)OCO3)n1 | 45.7% (active) |
| CCOC(=O)c1c(C)[nH]c(C2=NNC(=NC(C)COC)SC2)c1C (stereo unspecified) | 42.6% (active) |
| Cn1c(S(=O)(=O)O)nc2ccccc21 | -1.42% |
| COc1ccc(C(=O)NC2(C(F)(F)F)NC(=O)N(CCCc3ccccc3)C2=O)c(OC)c1OC (stereo unspecified) | 10.5% |
| CCCCOC(=O)c1[nH]c(C)c(C(=O)OC)c1C | 60.6% (active) |
| CS(=O)(=O)N(Cc1ccccc1Cl)c1ccc(C(=O)NCc2cccnc2)cc1 | -1.15% |
| COCCNC(=O)c1ccccc1NS(=O)(=O)c1ccc(C)c([N+](=O)[O-])c1 | -2.35% |
| Cc1ccc(OCc2nc3ccccc3n2C)cc1 | 26.1% (active) |

| SMILES | max response |
| --- | --- |
| Cc1cc(C)c([N+](=O)[O-])cc1-c1ccc(/C=N/NC(=O)c2nonc2N)o1 | 8.92% |
| COc1ccc2[nH]c(=O)c(C3c4cc(OC)c(OC)cc4CCN3C(=O)c3ccco3)cc2c1 (stereo unspecified) | -3.91% |
| OC(c1nc2ccc(F)cc2[nH]1)C(O)c1nc2ccc(F)cc2[nH]1 (stereo unspecified) | -0.936% |
| COC(=O)COc1ccc2c(=O)c(Oc3ccccc3Br)coc2c1 | 1.67% |
| Cc1ccc(NC2CCCN(C(=O)CCc3cn[nH]c3)C2)cc1C (stereo unspecified) | 2.58% |
| C=CCNc1nc(N)c([N+](=O)[O-])c(NC2CCCCC2)n1 | -4.11% |
| Cc1ccc2[nH]c(=O)c(CC(=O)O)c(-c3ccccc3)c2c1 | -1.3% |
| COC(=O)c1ccc(COc2cc([N+](=O)[O-])cc3cccnc23)cc1 | 0.536% |
| Cc1ccc(-n2nc3c(=O)n(C(C)C(=O)NCc4ccc5c(c4)OCO5)nc(C)c3c2C)cc1 (stereo unspecified) | 7.33% |
| CCC1CCCCN1C(=S)Nc1ccc(SC(F)F)cc1 (stereo unspecified) | 1.07% |
| COc1ccc(OC)c(C(=O)NC(CC(N)=O)c2ccc(N3CCC(N4CCCCC4)CC3)c([N+](=O)[O-])c2)c1 (stereo unspecified) | 4.9% |
| CC(C(=O)c1ccc(-c2ccccc2)cc1)[n+]1cccc(Br)c1 (stereo unspecified) | -1.92% |
| CCOC(=O)C(C)n1cnc2c(nnn2-c2cccc(OC)c2)c1=O (stereo unspecified) | 35.4% (active) |
| CCCn1c(=N)n(CC(=O)c2ccc(Cl)c(Cl)c2)c2ccccc21 | -0.499% |
| CC1CN(S(=O)(=O)c2cccc(C(F)(F)F)c2)CN1C(=O)N1CCOCC1 (stereo unspecified) | -5.77% |
| O=C(O)C1CCCCC1C(=O)N1CCN(S(=O)(=O)c2ccc(F)cc2)CC1 (stereo unspecified) | -2.39% |
| Cc1cc(OC(C)C(=O)NC2CC(C)(C)NC(C)(C)C2)c2c(C)cc(=O)oc2c1 (stereo unspecified) | 2.41% |
| Cc1ccc(C)c(-n2c(SCC(=O)O)nc3sc4c(c3c2=O)CCCC4)c1 | -4.29% |
| O=C(NCc1ccc2c(c1)OCO2)C12CC3CC(CC(C3)C1)C2 | -3.3% |
| COCCCNC(=S)NNC(=O)C(O)(c1ccccc1)c1ccccc1 | -2.66% |
| CCn1nc(C)cc1C(=O)N1CCCC(C(=O)c2cccc(OC)c2)C1 (stereo unspecified) | 2.78% |
| CCN1CCc2nc(NC(=O)c3cc(F)c(F)cc3Cl)sc2C1 | 18.8% (active) |
| COc1cc(NC(=O)C2CCN(c3cnccn3)CC2)cc(OC)c1 | -1.38% |
| CC(C)(C)c1ccc(CN2C(=O)c3ccccc3S2(=O)=O)cc1 | 17.5% (active) |

| SMILES | max response |
| --- | --- |
| Cc1ccccc1-n1nc(C)c2cc(C(=O)NC3CC3)sc21 | 13.7% |
| O=C1CCC(=O)N(O)CCCCCNC(=O)CCC(=O)N(O)CCCCCNC(=O)CCC(=O)N(O)CCCCCN1 | -3.2% |
| N#C/C(=C\c1ccccc1C(F)(F)F)C(=O)Nc1ccccc1F | -2.94% |
| COc1cc(C(=O)NC2CCN(Cc3ccccc3)CC2)cc(Cl)c1OC(C)C | -3.58% |
| Cn1nnnc1SCC(=O)Nc1nc2ccccc2s1 | 28.7% (active) |
| CN(C)c1ccc(-n2cccc2/C=N/n2cnnc2)cc1 | 36.3% (active) |
| Cc1cc(C)c(NC(=O)C[N+](C)(C)CC(O)COc2cccc3ccccc23)c(C)c1 (stereo unspecified) | -2.87% |
| Cc1cc(OCCCC(=O)NCCN2C(=O)S/C(=C\c3cccnc3)C2=O)ccc1Cl | -1.74% |
| CCn1c(/C=C/Nc2ccccc2)[n+](CC)c2ccc(C(=O)OCC(F)(F)F)cc21 | -3.17% |
| COc1ccc(C/C(C)=N/NC(=O)c2cc(C)oc2C)cc1 | 26.5% (active) |
| COc1ccc(/C=C/c2noc(-c3ccccc3OC(C)=O)n2)cc1 | 19% (active) |
| O=C(OCC(=O)N1CCCC1)c1ccco1 | 10.1% |
| O=C(Nc1ccc(Cl)cn1)c1cnn2cccnc12 | 58.9% (active) |
| CC(NC(=O)COc1ccccc1)C(=O)NC1=NCCS1 (stereo unspecified) | 4.07% |
| O=C(NCCCN1CCOCC1)c1ccccc1NS(=O)(=O)c1ccc(Br)cc1 | 2.08% |
| COC(=O)c1cc(Cl)c(NC(=O)c2ccco2)cc1OC | 3.33% |
| CCc1c(C)nc(N)n2c(SCC(=O)NC3CCCCC3)nnc12 | 11.5% |
| O=C(CSc1ncn[nH]1)Nc1nsc(-c2ccccc2)n1 | 15.2% |
| COc1ccc(Cl)cc1NS(=O)(=O)c1cccc(C(=O)NCC2CCCO2)c1 (stereo unspecified) | -3.64% |
| Cc1cc(C(=O)NC2CCCc3c2cnn3-c2cccc(C)c2C)c(C)o1 (stereo unspecified) | 0.915% |
| CCOC(=O)C1Sc2[nH]c(=O)sc2C(c2ccc(Cl)cc2)C1C(=O)OCC (stereo unspecified) | -1.02% |
| O=C(CSc1nnc2c(n1)[nH]c1ccccc12)NC1CCCCC1 | -2.06% |
| CCN1C(=O)/C(=C2\SC(N3CCCCC3)=NC2=O)c2ccccc21 | 18.4% (active) |
| CC1CCN(Cc2nc(-c3ccc(Cl)cc3)no2)CC1 | 14.8% (active) |
